Structures can show the parent of a compound that is named as a salt. ± gives the standard deviation of the averaged measurements.
What follows are molecules tested on E. coli TESEC Mtb DapB (assay: growth (OD600 after 10 h); higher = more growth (less inhibition)). Details: arabinose induction (level): High; compound 0.1 mM; raw OD600 reference: median of DMSO wells […], cell-free background 0.041.
Experimental: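 TESEC E. coli strains in which the native enzyme is deleted and replaced by arabinose-inducible Mtb Asd, DapB, CysH or TrpD, each grown in its selective medium. Strains were screened against the Prestwick library at 0.1 mM and 1% DMSO in 384-well format at low and high arabinose induction. Growth is read as OD600 after 10 h in triplicate.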

SMILES	growth
COc1ccccc1OCC(O)CN1CCN(CC(=O)Nc2c(C)cccc2C)CC1 (stereo not given) [Ranolazine]	0.174 ± 0.023
CC(=O)OC[C@H]1O[C@@H]([S-])[C@H](OC(C)=O)[C@@H](OC(C)=O)[C@@H]1OC(C)=O.CCP(CC)CC.[Au+] [Auranofin]	0.0674 ± 0.019
CC(C)Cc1ccc([C@H](C)C(=O)O)cc1 [S-(+)-ibuprofen]	0.196 ± 0.014
CC1c2cccc(O)c2C(O)=C2C(=O)C3(O)C(O)=C(C(N)=O)C(=O)C(N(C)C)C3C(O)C21 (stereo not given) [Doxycycline hydrochloride]	0.0563 ± 0.00081
C[C@]12CC[C@@H]3c4ccc(O)cc4CC[C@H]3[C@@H]1CCC2=O [Estrone]	0.208 ± 0.026
c1ccc(CC2=NCCN2)cc1 [Tolazoline hydrochloride]	0.191 ± 0.017
COc1cc(C(=O)NC2CCCNC2)cc(OC)c1OC (stereo not given) [Troxipide]	0.19 ± 0.012
COc1ccc(-c2cc(=S)ss2)cc1 [Anethole-trithione]	0.193 ± 0.0052
CCCNCC(O)COc1ccccc1C(=O)CCc1ccccc1 (stereo not given) [Propafenone hydrochloride]	0.173 ± 0.01
COC(=O)CCc1ccc(OCC(O)CNC(C)C)cc1 (stereo not given) [Esmolol hydrochloride]	0.195 ± 0.0058
CNCCCC12CCC(c3ccccc31)c1ccccc12 [Maprotiline hydrochloride]	0.1849 ± 0.0011
C[C@]12CCC(=O)C=C1CC[C@@H]1[C@@H]2[C@@H](O)C[C@@]2(C)[C@H]1CC[C@]2(O)C(=O)CO [Hydrocortisone base]	0.183 ± 0.017
O=C(CCCCCCC(=O)Nc1ccccc1)NO [Vorinostat]	0.174 ± 0.0062
O=C(Nc1ccccc1)OCC(CN1CCCCC1)OC(=O)Nc1ccccc1 (stereo not given) [Diperodon hydrochloride]	0.2 ± 0.0073
C[C@H]1C[C@@H]2[C@H]([C@@H](O)C[C@@]3(C)[C@H]2CC[C@]3(O)C(=O)CO)[C@@]2(C)C=CC(=O)C=C12 [Methylprednisolone, 6-alpha]	0.175 ± 0.0055
COC(=O)C1=C(C)NC(C)=C(C(=O)OC)C1c1ccccc1[N+](=O)[O-] [Nifedipine]	0.155 ± 0.018
CN1Cc2c(N)cccc2C(c2ccccc2)C1 (stereo not given) [Nomifensine maleate]	0.175 ± 0.013
Nc1nc(=S)c2ncn([C@@H]3O[C@H](CO)[C@@H](O)[C@H]3O)c2[nH]1 [Thioguanosine]	0.174 ± 0.011
CN1CCOC(c2ccccc2)c2ccccc2C1 (stereo not given) [Nefopam hydrochloride]	0.186 ± 0.006
CCOC(=O)C(C)(C)Oc1ccc(Cl)cc1 [Clofibrate]	0.19 ± 0.015

Same assay, conditions: arabinose induction (level): Low; compound 0.1 mM; raw OD600 reference: median of DMSO wells 0.227, cell-free background 0.041

SMILES	growth
COc1ccccc1OCC(O)CN1CCN(CC(=O)Nc2c(C)cccc2C)CC1 (stereo not given) [Ranolazine]	0.226 ± 0.021
CC(=O)OC[C@H]1O[C@@H]([S-])[C@H](OC(C)=O)[C@@H](OC(C)=O)[C@@H]1OC(C)=O.CCP(CC)CC.[Au+] [Auranofin]	0.111 ± 0.019
CC(C)Cc1ccc([C@H](C)C(=O)O)cc1 [S-(+)-ibuprofen]	0.18 ± 0.016
CC1c2cccc(O)c2C(O)=C2C(=O)C3(O)C(O)=C(C(N)=O)C(=O)C(N(C)C)C3C(O)C21 (stereo not given) [Doxycycline hydrochloride]	0.0531 ± 0.0036
C[C@]12CC[C@@H]3c4ccc(O)cc4CC[C@H]3[C@@H]1CCC2=O [Estrone]	0.201 ± 0.022
c1ccc(CC2=NCCN2)cc1 [Tolazoline hydrochloride]	0.256 ± 0.052
COc1cc(C(=O)NC2CCCNC2)cc(OC)c1OC (stereo not given) [Troxipide]	0.216 ± 0.0046
COc1ccc(-c2cc(=S)ss2)cc1 [Anethole-trithione]	0.218 ± 0.011
CCCNCC(O)COc1ccccc1C(=O)CCc1ccccc1 (stereo not given) [Propafenone hydrochloride]	0.185 ± 0.015
COC(=O)CCc1ccc(OCC(O)CNC(C)C)cc1 (stereo not given) [Esmolol hydrochloride]	0.227 ± 0.019
CNCCCC12CCC(c3ccccc31)c1ccccc12 [Maprotiline hydrochloride]	0.211 ± 0.011
C[C@]12CCC(=O)C=C1CC[C@@H]1[C@@H]2[C@@H](O)C[C@@]2(C)[C@H]1CC[C@]2(O)C(=O)CO [Hydrocortisone base]	0.209 ± 0.047
O=C(CCCCCCC(=O)Nc1ccccc1)NO [Vorinostat]	0.204 ± 0.0056
O=C(Nc1ccccc1)OCC(CN1CCCCC1)OC(=O)Nc1ccccc1 (stereo not given) [Diperodon hydrochloride]	0.223 ± 0.038
C[C@H]1C[C@@H]2[C@H]([C@@H](O)C[C@@]3(C)[C@H]2CC[C@]3(O)C(=O)CO)[C@@]2(C)C=CC(=O)C=C12 [Methylprednisolone, 6-alpha]	0.213 ± 0.023
COC(=O)C1=C(C)NC(C)=C(C(=O)OC)C1c1ccccc1[N+](=O)[O-] [Nifedipine]	0.216 ± 0.069
CN1Cc2c(N)cccc2C(c2ccccc2)C1 (stereo not given) [Nomifensine maleate]	0.181 ± 0.025
Nc1nc(=S)c2ncn([C@@H]3O[C@H](CO)[C@@H](O)[C@H]3O)c2[nH]1 [Thioguanosine]	0.115 ± 0.032
CN1CCOC(c2ccccc2)c2ccccc2C1 (stereo not given) [Nefopam hydrochloride]	0.243 ± 0.036
CCOC(=O)C(C)(C)Oc1ccc(Cl)cc1 [Clofibrate]	0.236 ± 0.041
